Assay [1] in a line: small molecules captured by biotinylated probe aFSTL3 – biochemical, small-molecule microarray, fluorescence 635/667, stem cell growth factor project, primary screen (AID 1064).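 Note: measures binding of the biotinylated anti-FSTL3 antibody to printed compounds.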 Conditions: higher = more signal.
Assay [2] is described as follows: binders from COS7 lysate, DM2A8 probe, primary screen, torsin A project, cell lysate, small-molecule microarray, fluorescence 635/667 (AID 1065). As to conditions: higher = more signal, COS7 lysate expressing mutant human TOR1A.
A short description of assay [3]: small molecules captured by biotinylated probe aFGF2 – biochemical, small-molecule microarray, fluorescence 635/667, stem cell growth factor project, primary screen (AID 1067).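 Note: measures binding of biotinylated aFGF2 protein to printed compounds on slides; z-score merges feature fluorescence and signal-to-noise across triplicate slides.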 As to conditions: higher = more signal.
Assay [4] is described as follows: small molecules captured by biotinylated probe aFGF10 – biochemical, small-molecule microarray, fluorescence 635/667, stem cell growth factor project, primary screen (AID 1071).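 Note: score merges 667 nm spot intensity and signal to noise from triplicate slides.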 As to conditions: higher = more signal.
The target in assay [5] is Neurogenic locus notch homolog protein 2 (Homo sapiens) (UniProt Q04721). The experiment in a line: small molecules binding Notch2 protein – biochemical, small-molecule microarray, 635 nm fluorescence, stem cell growth factors, primary screen (AID 1073). Conditions: higher = more signal.
The target of assay [6] is Pro-neuregulin-1, membrane-bound isoform (Homo sapiens) (UniProt Q02297). The experiment in a line: small molecules binding neuregulin-1 protein – biochemical, small-molecule microarray, fluorescence 635/667, psychiatric disease protein project, primary screen (AID 1075).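 Note: score combines 667 nm spot fluorescence with signal to noise.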 As to conditions: NRG1 binding, 635 nm fluorescence, higher = more signal.
In assay [7] the test system is Neuregulin-1 EGF-like domain. The experiment in a line: small molecules binding NRG1 EGF domain – biochemical, small-molecule microarray, 635 nm fluorescence, primary screen (AID 1081).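 Note: binding of the protein to compounds printed on small-molecule microarray slides.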 As to conditions: higher = more signal.
A short description of assay [8]: FRG1 expression reporter modulators in myotubes – cell-based, C2C12 myotubes, firefly/Renilla luciferase, luminescence, FRG1 inhibition for FSHD, primary screen (AID 1084). Conditions: FRG1 promoter luciferase, higher = more signal, called active from +8 up or from −8 down.
Assay [9] in a line: small molecules captured by biotinylated probe aFST – biochemical, small-molecule microarray, fluorescence 635/667, stem cell growth factor project, primary screen (AID 1086).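 Note: score merges 667 nm fluorescence with signal-to-noise of each printed compound spot.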 As to conditions: higher = more signal.
Assay [10] is described as follows: binders of probe aHhip on microarray, primary screen, stem cell growth factor project, biochemical, small-molecule microarray, fluorescence 635/667 (AID 1087).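 Note: score merges spot fluorescence at 667nm with spot signal to noise ratio.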 Conditions: higher = more signal.
The subject of assay [11] is PRMT1 (protein arginine N-methyltransferase 1). Kind of assay: small molecules binding arginine methyltransferase PRMT1 – biochemical, small-molecule microarray, 635 nm fluorescence, primary screen (AID 1088).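 Note: binding of Prmt1 protein to compounds spotted on small-molecule microarray slides.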 As to conditions: higher = more signal.
The nature of assay [12]: growth effects on S. cerevisiae YJM789 – YJM789 clinical isolate, OD600, 24 h, basal, primary screen (AID 1089).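 Note: growth of clinical yeast isolate S. cerevisiae YJM 789 seeded 1000 cells per well; test concentration not given here.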 Conditions: higher = more signal, called active from +8 up or from −8 down.
Assay [13] is described as follows: S. pombe growth modifiers, basal conditions – strain 972, OD600, 24 h, no modulator, primary screen (AID 1090).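 Note: basal condition with compound alone and no growth modifier present; test concentration not given here.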 Conditions: S. pombe 972 growth, higher = more signal, called active from +8 up or from −8 down.
The nature of assay [14]: budding yeast growth modifiers under rapamycin – strain BY4716, OD600, 96 h, primary screen (AID 1091). Note: test concentration not given here. As to conditions: S. cerevisiae BY4716 + rapamycin, higher = more signal, called active from +8 up or from −8 down.
Assay [15] has as its target Torsin-1A-interacting protein 2 (Homo sapiens) (UniProt Q8NFQ8). The experiment in a line: small molecules binding lysate-expressed LULL1 – cell lysate, human LULL1 lysate, 635/667 nm fluorescence, primary screen (AID 1092).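 Note: score merges per-feature 667 nm fluorescence with signal-to-noise.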 Conditions: small-molecule microarray, hLULL1 lysate binding, 635 nm fluorescence; higher = more signal.
A short description of assay [16]: optical density change of DRC41 E. coli – strain DRC41, OD650, 24 h, E. coli filamentation project, primary screen (AID 1093).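 Note: MC1000 strain lacking acrAB efflux and sulA so SOS filamentation is blocked; test concentration not given here.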 As to conditions: E. coli DRC41 growth, higher = more signal, called active from +8 up or from −8 down.
The nature of assay [17]: probe aLefty2 binding to arrayed compounds – biochemical, biotinylated probe, 635/667 nm fluorescence, primary screen (AID 1094).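 Note: score merges spot fluorescence near 667 nm with spot signal-to-noise ratio.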 Conditions: small-molecule microarray, higher = more signal.
For assay [18], the system named is Noggin (protein binding on small-molecule microarray). The experiment in a line: small molecules binding Noggin protein – biochemical, 635/667 nm fluorescence, primary screen (AID 1095).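 Note: score merges 667 nm feature fluorescence with signal to noise over triplicate slides.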 Conditions: 635 nm fluorescence, higher = more signal.
Assay [19] concerns the target Neurogenic locus notch homolog protein 3 (Homo sapiens) (UniProt Q9UM47). The experiment in a line: small molecules binding NOTCH3 protein – biochemical, 635/667 nm fluorescence, primary screen (AID 1096). As to conditions: small-molecule microarray, 635 nm fluorescence, higher = more signal.
The nature of assay [20]: probe aEGFR binding to arrayed compounds – biochemical, biotinylated probe, 635/667 nm fluorescence, primary screen (AID 1097).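 Note: probe is a biotinylated anti-EGFR antibody binding compounds printed on slides; score combines fluorescence near 667 nm and signal to noise of each spot.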 Conditions: small-molecule microarray, higher = more signal.

Active and inactive are the calls of the source.

Sequence of Neurogenic locus notch homolog protein 3 (Homo sapiens) (Q9UM47 whole entry, looked up): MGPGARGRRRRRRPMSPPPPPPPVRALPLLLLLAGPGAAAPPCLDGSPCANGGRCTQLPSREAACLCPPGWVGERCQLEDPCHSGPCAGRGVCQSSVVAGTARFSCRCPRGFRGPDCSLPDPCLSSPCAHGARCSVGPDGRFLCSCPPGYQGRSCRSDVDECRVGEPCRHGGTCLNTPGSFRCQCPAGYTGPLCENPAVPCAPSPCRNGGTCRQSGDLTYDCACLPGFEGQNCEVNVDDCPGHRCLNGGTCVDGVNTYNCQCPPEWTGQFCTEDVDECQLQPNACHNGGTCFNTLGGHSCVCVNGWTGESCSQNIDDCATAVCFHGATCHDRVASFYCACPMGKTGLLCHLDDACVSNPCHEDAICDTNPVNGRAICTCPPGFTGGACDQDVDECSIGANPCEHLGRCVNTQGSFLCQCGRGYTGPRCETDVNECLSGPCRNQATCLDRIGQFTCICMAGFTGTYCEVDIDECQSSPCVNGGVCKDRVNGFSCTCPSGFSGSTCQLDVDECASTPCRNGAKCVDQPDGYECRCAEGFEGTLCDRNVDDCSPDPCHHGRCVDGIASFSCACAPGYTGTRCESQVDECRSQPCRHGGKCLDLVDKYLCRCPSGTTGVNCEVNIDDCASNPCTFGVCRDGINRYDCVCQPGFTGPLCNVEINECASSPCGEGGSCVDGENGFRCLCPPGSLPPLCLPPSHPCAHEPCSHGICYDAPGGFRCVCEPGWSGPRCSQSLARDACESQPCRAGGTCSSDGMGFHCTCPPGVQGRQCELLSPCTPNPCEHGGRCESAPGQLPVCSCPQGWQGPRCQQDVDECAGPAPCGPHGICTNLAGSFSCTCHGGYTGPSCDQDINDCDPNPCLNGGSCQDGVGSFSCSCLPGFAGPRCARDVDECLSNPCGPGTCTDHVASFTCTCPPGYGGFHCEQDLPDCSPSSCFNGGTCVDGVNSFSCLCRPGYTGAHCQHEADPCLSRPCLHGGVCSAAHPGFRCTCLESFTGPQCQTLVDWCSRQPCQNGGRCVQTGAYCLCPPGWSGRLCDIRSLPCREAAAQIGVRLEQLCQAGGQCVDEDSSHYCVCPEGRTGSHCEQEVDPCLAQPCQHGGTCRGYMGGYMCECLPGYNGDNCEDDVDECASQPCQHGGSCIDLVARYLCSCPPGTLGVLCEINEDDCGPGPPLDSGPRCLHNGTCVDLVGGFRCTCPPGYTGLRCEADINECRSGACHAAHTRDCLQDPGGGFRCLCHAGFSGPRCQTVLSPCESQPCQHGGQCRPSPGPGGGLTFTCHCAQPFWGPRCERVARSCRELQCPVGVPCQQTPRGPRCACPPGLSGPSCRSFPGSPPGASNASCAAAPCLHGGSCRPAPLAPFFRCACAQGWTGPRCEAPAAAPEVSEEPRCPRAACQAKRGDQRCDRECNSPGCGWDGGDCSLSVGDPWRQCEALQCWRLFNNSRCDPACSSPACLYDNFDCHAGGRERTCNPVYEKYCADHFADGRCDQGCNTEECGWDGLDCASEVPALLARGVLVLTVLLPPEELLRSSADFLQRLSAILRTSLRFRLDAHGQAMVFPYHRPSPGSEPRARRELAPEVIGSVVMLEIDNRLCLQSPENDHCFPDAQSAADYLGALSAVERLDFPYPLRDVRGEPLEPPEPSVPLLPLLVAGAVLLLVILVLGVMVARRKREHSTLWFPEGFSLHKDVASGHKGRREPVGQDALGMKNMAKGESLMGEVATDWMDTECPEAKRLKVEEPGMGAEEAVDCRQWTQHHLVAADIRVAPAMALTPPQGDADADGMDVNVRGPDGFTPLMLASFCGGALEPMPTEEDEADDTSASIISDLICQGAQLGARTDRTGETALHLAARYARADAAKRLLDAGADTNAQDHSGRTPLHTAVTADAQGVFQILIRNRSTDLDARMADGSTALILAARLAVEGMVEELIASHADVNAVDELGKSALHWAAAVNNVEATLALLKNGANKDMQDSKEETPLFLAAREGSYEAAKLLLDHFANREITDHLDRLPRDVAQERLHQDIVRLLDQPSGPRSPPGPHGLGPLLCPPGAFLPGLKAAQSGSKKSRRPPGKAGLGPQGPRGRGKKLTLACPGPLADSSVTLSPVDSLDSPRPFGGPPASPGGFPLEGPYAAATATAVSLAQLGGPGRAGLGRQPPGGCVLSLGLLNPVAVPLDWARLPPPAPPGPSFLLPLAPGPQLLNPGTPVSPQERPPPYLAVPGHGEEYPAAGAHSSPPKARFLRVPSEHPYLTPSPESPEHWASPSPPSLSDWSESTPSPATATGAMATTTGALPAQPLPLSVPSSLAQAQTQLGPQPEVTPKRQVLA
Sequence of Neurogenic locus notch homolog protein 2 (Homo sapiens) (Q04721 whole entry, looked up, canonical isoform): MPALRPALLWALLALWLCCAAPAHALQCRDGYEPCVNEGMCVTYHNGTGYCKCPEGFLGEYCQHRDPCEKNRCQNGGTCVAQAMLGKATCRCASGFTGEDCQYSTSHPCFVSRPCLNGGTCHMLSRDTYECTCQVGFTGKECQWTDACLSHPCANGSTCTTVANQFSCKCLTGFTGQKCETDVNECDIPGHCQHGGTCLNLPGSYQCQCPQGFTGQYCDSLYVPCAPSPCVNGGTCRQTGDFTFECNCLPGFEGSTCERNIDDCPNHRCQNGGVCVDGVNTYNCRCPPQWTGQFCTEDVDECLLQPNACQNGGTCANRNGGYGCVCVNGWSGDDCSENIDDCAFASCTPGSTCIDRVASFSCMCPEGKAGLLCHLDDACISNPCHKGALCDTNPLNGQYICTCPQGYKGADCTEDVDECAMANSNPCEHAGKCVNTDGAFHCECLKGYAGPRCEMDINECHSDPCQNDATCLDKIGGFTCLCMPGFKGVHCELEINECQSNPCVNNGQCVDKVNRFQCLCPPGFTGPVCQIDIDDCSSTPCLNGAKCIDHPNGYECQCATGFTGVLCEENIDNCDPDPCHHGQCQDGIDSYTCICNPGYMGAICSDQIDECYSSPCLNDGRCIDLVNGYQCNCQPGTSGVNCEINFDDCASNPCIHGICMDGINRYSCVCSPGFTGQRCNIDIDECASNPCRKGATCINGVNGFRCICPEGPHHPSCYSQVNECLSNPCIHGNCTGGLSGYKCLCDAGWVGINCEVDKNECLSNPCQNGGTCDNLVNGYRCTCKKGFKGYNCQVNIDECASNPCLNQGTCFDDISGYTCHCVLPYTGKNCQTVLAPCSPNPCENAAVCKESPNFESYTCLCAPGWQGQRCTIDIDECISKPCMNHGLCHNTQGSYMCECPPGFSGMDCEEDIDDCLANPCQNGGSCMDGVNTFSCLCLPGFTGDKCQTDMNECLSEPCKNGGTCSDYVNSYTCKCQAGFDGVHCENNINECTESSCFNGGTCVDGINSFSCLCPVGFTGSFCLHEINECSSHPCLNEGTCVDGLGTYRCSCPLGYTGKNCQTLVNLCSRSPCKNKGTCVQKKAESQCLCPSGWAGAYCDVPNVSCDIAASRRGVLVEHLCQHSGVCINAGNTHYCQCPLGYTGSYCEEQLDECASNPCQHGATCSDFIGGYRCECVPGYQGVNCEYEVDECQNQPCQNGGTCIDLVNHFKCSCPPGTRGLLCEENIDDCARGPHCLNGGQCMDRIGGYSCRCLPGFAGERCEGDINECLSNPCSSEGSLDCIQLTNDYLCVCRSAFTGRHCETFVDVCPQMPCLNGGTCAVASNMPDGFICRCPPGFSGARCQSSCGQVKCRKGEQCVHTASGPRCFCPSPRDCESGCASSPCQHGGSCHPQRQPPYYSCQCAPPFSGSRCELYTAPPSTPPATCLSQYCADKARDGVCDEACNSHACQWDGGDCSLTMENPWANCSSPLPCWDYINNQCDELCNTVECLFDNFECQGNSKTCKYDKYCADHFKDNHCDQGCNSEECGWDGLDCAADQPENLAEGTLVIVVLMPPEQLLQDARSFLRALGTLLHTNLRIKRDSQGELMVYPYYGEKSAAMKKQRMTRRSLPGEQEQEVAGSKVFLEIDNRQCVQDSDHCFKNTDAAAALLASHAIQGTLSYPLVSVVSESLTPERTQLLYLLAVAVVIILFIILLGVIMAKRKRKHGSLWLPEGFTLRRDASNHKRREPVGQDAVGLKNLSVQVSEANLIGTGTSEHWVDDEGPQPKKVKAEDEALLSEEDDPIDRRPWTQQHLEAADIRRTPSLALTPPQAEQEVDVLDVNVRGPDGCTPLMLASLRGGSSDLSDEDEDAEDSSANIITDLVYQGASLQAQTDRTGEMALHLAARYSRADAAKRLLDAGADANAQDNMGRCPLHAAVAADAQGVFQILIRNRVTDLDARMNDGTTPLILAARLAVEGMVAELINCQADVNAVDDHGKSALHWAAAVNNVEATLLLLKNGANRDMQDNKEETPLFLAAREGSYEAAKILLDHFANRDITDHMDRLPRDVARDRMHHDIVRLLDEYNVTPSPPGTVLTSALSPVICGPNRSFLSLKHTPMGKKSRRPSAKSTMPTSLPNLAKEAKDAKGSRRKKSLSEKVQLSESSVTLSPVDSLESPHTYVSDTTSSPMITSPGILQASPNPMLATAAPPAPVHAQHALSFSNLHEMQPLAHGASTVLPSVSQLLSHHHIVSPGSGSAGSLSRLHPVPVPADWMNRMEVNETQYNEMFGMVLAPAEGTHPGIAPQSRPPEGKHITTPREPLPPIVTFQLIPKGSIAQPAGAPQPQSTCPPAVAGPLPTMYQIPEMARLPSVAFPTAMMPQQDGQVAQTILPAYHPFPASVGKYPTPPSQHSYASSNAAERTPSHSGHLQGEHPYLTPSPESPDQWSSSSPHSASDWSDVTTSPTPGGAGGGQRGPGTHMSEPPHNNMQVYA

With `COc1ccc([Si](C)(C)[C@@H]2[C@@H](CCO)O[C@]3(C(=O)N(Cc4ccccc4)c4ccc(N5C(=O)c6ccccc6Oc6ccccc65)cc43)[C@H]2C)cc1`, the composite z-score in assay [1] was -0.0276; in assay [2] it was -0.662; in [3] it was -0.0962; in assay [4] it was 0.379; in assay [5], -0.236; in assay [6] it was 0.992. For the same compound, the composite z-score in assay [7] is 0.671; in [9] it was -0.089; in assay [10], -0.284; in assay [11] it was 0.182; in assay [15] it was 1.21; in assay [17], -0.136. The composite z-score is 0.245 in [18], 0.057 in assay [19] and -0.19 in assay [20]. Further, the z-score in assay [8] was 0.816 (inactive); in assay [12] it was 1.32 (inactive); in assay [13] it was 0.381 (inactive); in assay [14], 8.27 (active); in assay [16] it was 1.13 (inactive).

For the compound `CC(C)[Si](C#CCCCC#N)(O[C@H](c1ccccc1)c1cn([C@H](C)c2ccccc2)nn1)C(C)C`, the composite z-score was -0.207 in assay [1]; 0.268 in assay [2]; -0.0538 in assay [3]; 0.505 in assay [4]; 0.792 in assay [5]; 0.816 in assay [6]. Moreover, the composite z-score in [7] is 0.726; in [9] it was 0.612; in assay [10] it was -0.214; in assay [11], 1.48; in [15], 0.76; in assay [17], 0.064. Further, the figures for the composite z-score in [18], in assay [19] and in [20] were 1.08, 1.1 and -0.152, respectively. In addition, the z-score is -2.24 (inactive) in assay [8]; -0.766 (inactive) in [12]; -0.415 (inactive) in assay [13]; -3.12 (inactive) in [14]; 0.674 (inactive) in assay [16].

Turning to `NC(=O)[C@@]1(CCS(=O)(=O)c2ccccc2)COC(c2ccc(OCCCO)cc2)=N1`, the composite z-score stood at 0.615 in assay [1]; 0.0735 in assay [2]; 0.0777 in [3]; 0.0833 in [4]; 0.963 in assay [5]; 1.78 in [6]. For the same compound, the composite z-score in [7] is 0.832; in [9], 0.194; in assay [10] it was -0.112; in assay [11] it was -0.617; in assay [15] it was 1.28; in assay [17], 0.158. The composite z-score in assay [18] is -0.0167; in [19], -0.57; in assay [20], -0.0826. In addition, the z-score in assay [8] is -0.429 (inactive); in [12], -0.0133 (inactive); in assay [13] it was -0.213 (inactive); in assay [14] it was 0.0084 (inactive); in assay [16] it was 0.817 (inactive).

With `COC(=O)[C@H](Cc1ccc(O)cc1)N1CC2=CCCC=C[C@@H]2[C@H]1[C@H](O)Cc1ccccc1`, the composite z-score in assay [1] is -0.565; in assay [2], -0.214; in [3], -0.124; in [4] it was 0.288; in assay [5] it was 0.35; in assay [6], 0.166. Moreover, the composite z-score in [7] was 0.324; in [9] it was 0.166; in [10], -0.132; in assay [11] it was 1.13; in assay [15], 0.616; in assay [17] it was -0.29. The results for the composite z-score in assay [18], in [19] and in assay [20] were 0.191, -0.0213 and -0.112, respectively. Besides, the z-score in assay [8] is -0.106 (inactive); in assay [12], -0.662 (inactive); in assay [13], -2.3 (inactive); in assay [14], -1.03 (inactive); in assay [16] it was 0.65 (inactive).

In the case of `[N-]=[N+]=NCc1ccccc1C[C@]1(C(=O)N2CCOCC2)N=C(c2ccc(OCCCO)cc2)O[C@H]1c1ccccc1CN=[N+]=[N-]`, the composite z-score in assay [1] was found to be 0.998; in assay [2], 2.14; in assay [3] it was 0.285; in [4], 0.88; in [5], 1.42; in assay [6] it was 2.09. The composite z-score in [7] is 1.26; in [9] it was 1.5; in [10] it was 0.0623; in [11], 1.56; in assay [15], 3.61; in [17] it was 0.747. Further, the results for the composite z-score in assay [18], in assay [19] and in assay [20] were 0.809, 0.616 and 0.732, respectively. In addition, the z-score in [8] was -2.03 (inactive); in [12] it was 1.66 (inactive); in assay [13], 0.284 (inactive); in [14] it was 16.6 (active); in assay [16] it was 0.27 (inactive).

These data come from PubChem BioAssay.
